Source: PubChem BioAssay (NCATS)
Records with an inconclusive call do not appear. A number with no mark means an inactive call. Calls of active or inactive are those of the source. Calls follow the shape of the dose curve; as a rule, active = well fitted inhibition curve with a large enough effect; inconclusive = small, poorly fitted or top-dose-only effect; inactive = flat fitted curve, though single readings scatter.
Potency is read from the fitted curve at half-maximal effect.

These compounds were tested on Zika virus NS2B-NS3 protease (assay: Primary screen GU AMC qHTS for Zika virus inhibitors (AID 1347154; also: nearly all actives have a fitted effect of over 70% in size;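 as to activity change, negative = inhibition: 0% = no-inhibitor control and -100% = no-enzyme control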)). Conditions: Zika NS2B-NS3 unlinked protease, AMC fluorogenic substrate; series mostly up to 54.1 µM; activity change, negative = inhibition: at the top concentration.
Outline: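 Fluorogenic AMC-substrate cleavage by noncovalent NS2B-NS3 protease complex (25 nM, pH 8.0 Tris buffer with Tween 20) followed for 15 minutes at room temperature (~20% conversion). Percent inhibition from ex340/em450 signal change, fitted by 4-parameter Hill equation.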
In the case of `O=C(O)C1=CO[C@@H](O[C@@H]2O[C@H](CO)[C@H](O)[C@H](O)[C@H]2O)[C@@H]2C(CO)=CC[C@H]12`, the “activity change, negative = inhibition” value is reported as 8.14%. In the case of `N=C1SC(=Cc2ccc(-c3ccc4c(c3)C(=O)NC4=O)o2)C(=O)N1c1ccc(Br)cc1`, the “activity change, negative = inhibition” value is reported as -15.3%. For `Cc1cc2nc3c(=O)[nH]c(=O)nc-3n(CC(O)C(O)C(O)CO)c2cc1C` (stereo not drawn), the “activity change, negative = inhibition” value was -11.7%. For `COC(=O)Nc1ccc(-c2nc(N3CCOCC3)c3cnn(C4CCN(C(=O)OC)CC4)c3n2)cc1`, the “activity change, negative = inhibition” value was -4.57%. In the case of `CN(C)N=Nc1nc[nH]c1C(N)=O`, the “activity change, negative = inhibition” value is reported as 5.32%. In the case of `O=C(NCCCCN1CCOCC1)c1cc2ccccc2o1`, the “activity change, negative = inhibition” value is reported as 13.6%. `CC[C@@H]([C@H](C)O)n1ncn(-c2ccc(N3CCN(c4ccc(OCC5CO[C@@](Cn6cncn6)(c6ccc(F)cc6F)C5)cc4)CC3)cc2)c1=O` (stereo partly drawn) was tested, and the “activity change, negative = inhibition” value was 2.19%. `C#C[C@]1(O)CC[C@H]2[C@H]3CCc4cc(OC)ccc4[C@H]3CC[C@@]21C` was tested, and the “activity change, negative = inhibition” value was -6.99%. In the case of `CCNC(=O)Nc1ccc(Oc2ncnc(N)c2C=NOC)cc1Cl`, the “activity change, negative = inhibition” value is reported as 2.63%. `O=S(=O)(NCCNCC=Cc1ccc(Br)cc1)c1cccc2cnccc12` was tested, and the “activity change, negative = inhibition” value was 6.5%. With `CC(C)c1c(C(=O)Nc2ccccc2)c(-c2ccccc2)c(-c2ccc(F)cc2)n1CC[C@H](O)C[C@@H](O)CC(=O)O` the “activity change, negative = inhibition” value was -1.98%. In the case of `C[C@H](CCC(=O)O)[C@H]1CC[C@H]2[C@H]3[C@@H](CC[C@]12C)[C@@]1(C)CC[C@@H](O)C[C@H]1C[C@@H]3O`, the “activity change, negative = inhibition” value is reported as -9.77%. For `Oc1cc(O)cc(C=Cc2ccc(O)c(O)c2)c1`, the Potency was 13.6 µM (active). `Cc1cccc(-c2[nH]c(C(C)(C)C)nc2-c2ccc3c(c2)OCO3)n1` was tested, and the “activity change, negative = inhibition” value was 0.608%. `NC[C@H]1O[C@H](O[C@@H]2[C@@H](O)[C@@H](O[C@H]3O[C@H](CO)[C@@H](O)[C@H](N)[C@@H]3O)[C@H](N)C[C@@H]2N)[C@H](O)[C@@H](O)[C@H]1O` was tested, and the “activity change, negative = inhibition” value was 10.1%. For `CC=C1C2C=C(C)CC1(N)c1ccc(=O)[nH]c1C2` (stereo not drawn), the “activity change, negative = inhibition” value was 13.5%. With `CC(=O)OCC(=O)[C@@]12OC(C)(C)O[C@H]1C[C@H]1[C@@H]3C[C@H](F)C4=CC(=O)C=C[C@]4(C)[C@@]3(F)[C@@H](O)C[C@@]12C` the “activity change, negative = inhibition” value was 11.3%. `NCC1CCC(C(=O)O)CC1` (stereo not drawn) was tested, and the “activity change, negative = inhibition” value was 12%. In the case of `CCC(=C(c1ccc(O)cc1)c1ccc(OCCNC)cc1)c1ccccc1`, the “activity change, negative = inhibition” value is reported as 8.17%. In the case of `CC(C)CN(C[C@H](O)[C@H](Cc1ccccc1)NC(=O)O[C@H]1CCOC1)S(=O)(=O)c1ccc(N)cc1`, the “activity change, negative = inhibition” value is reported as -6.29%. `CCCCC(C=O)NC(=O)C(CC(C)C)NC(=O)OCc1ccccc1` (stereo not drawn) was tested, and the “activity change, negative = inhibition” value was 10.2%. `Cc1cccc(Nc2nc(N[C@@H]3CCCC[C@H]3N)ncc2C(N)=O)c1` was tested, and the “activity change, negative = inhibition” value was 6.01%. `COc1cc2nccc(Oc3ccc(NC(=O)Nc4ccc(F)cc4F)c(F)c3)c2cc1OC` was tested, and the Potency was “inactive”. For `CC[C@H](C=C[C@@H](C)[C@H]1CC[C@H]2[C@@H]3CC=C4C[C@@H](O)CC[C@]4(C)[C@@H]3CC[C@]12C)C(C)C`, the “activity change, negative = inhibition” value was -3.13% [at 25.8 µM]. In the case of `CCC[C@@H](NC(=O)[C@@H]1[C@H]2CCC[C@@H]2CN1C(=O)[C@@H](NC(=O)[C@@H](NC(=O)c1cnccn1)C1CCCCC1)C(C)(C)C)C(=O)C(=O)NC1CC1`, the “activity change, negative = inhibition” value is reported as -0.0698%. `C[C@@H]1O[C@@H](O[C@H]2CC[C@@]3(C)[C@H](CC[C@@H]4[C@H]3C[C@@H](O)[C@]3(C)[C@@H](C5=CC(=O)OC5)CC[C@]43O)C2)C[C@H](O)[C@@H]1O[C@H]1C[C@H](O)[C@H](O[C@H]2C[C@H](O)[C@@H](O)[C@@H](C)O2)[C@H](C)O1` (stereo in doubt) was tested, and the “activity change, negative = inhibition” value was -4.09% [at 104 µM]. With `COc1cc2c(cc1OC)CC(=O)N(CCCN(C)C[C@H]1Cc3cc(OC)c(OC)cc31)CC2` the “activity change, negative = inhibition” value was 83%. With `CON(C)C(=O)N1N=C(c2cc(F)ccc2F)S[C@]1(CCCN)c1ccccc1` the “activity change, negative = inhibition” value was 21.6%. For `CC(C)C[C@H](NC(=O)c1cc2ccccc2s1)C(=O)N1CCN(C(=O)[C@H](CO)NS(=O)(=O)c2ccc(Cl)cc2Cl)CC1`, the “activity change, negative = inhibition” value was -4.89%. In the case of `CCN(CC)CCCCNc1nc2cc(Cl)c(Cl)cc2nc1-c1ccc(-c2cccs2)s1`, the “activity change, negative = inhibition” value is reported as 1.77%. `C[C@]12CC[C@@H]3c4ccc(O)cc4CC[C@H]3[C@H]1[C@@H](O)[C@@H](O)[C@H]2O` was tested, and the “activity change, negative = inhibition” value was 5.82%. `Cc1ccc(C(=O)N(CCCN)[C@@H](c2nc3cc(Cl)ccc3c(=O)n2Cc2ccccc2)C(C)C)cc1` was tested, and the “activity change, negative = inhibition” value was 11.3%. For `CCC(=O)OCC(=O)[C@@]1(OC(=O)CC)[C@@H](C)C[C@@H]2[C@H]3CCC4=CC(=O)C=C[C@]4(C)[C@@]3(F)[C@@H](O)C[C@@]21C`, the “activity change, negative = inhibition” value was -5.9%. `CC(=O)OCC(=O)[C@@]1(O)CC[C@H]2[C@@H]3CCC4=CC(=O)C=C[C@]4(C)[C@@H]3[C@@H](O)C[C@@]21C` was tested, and the “activity change, negative = inhibition” value was 16.3%. In the case of `C[C@@H]1[C@H](C)CC[C@]2(C(=O)O)CC[C@]3(C)C(=CC[C@@H]4[C@@]5(C)CC[C@H](O)C(C)(C)[C@H]5CC[C@]43C)[C@@H]12`, the “activity change, negative = inhibition” value is reported as -0.379% [at 104 µM]. In the case of `CCOC(=O)c1c(CSc2ccccc2)n(C)c2cc(Br)c(O)c(CN(C)C)c12`, the “activity change, negative = inhibition” value is reported as -4.56%. In the case of `COc1ccc(C=CC(=O)Nc2ccccc2C(=O)O)cc1OC`, the “activity change, negative = inhibition” value is reported as -16.6%. In the case of `O=C1C(CCC(O)c2ccc(F)cc2)C(c2ccc(O)cc2)N1c1ccc(F)cc1` (stereo not drawn), the “activity change, negative = inhibition” value is reported as -2.64%.
